According to PubChem BioAssay (NCATS):
The list shows a part of the results. The source made the active and inactive calls. Calls follow the shape of the dose curve; as a rule, active = well fitted inhibition curve with a large enough effect; inconclusive = small, poorly fitted or top-dose-only effect, or another doubt; inactive = no such curve, though single readings can be large or run the other way.

Biological target: DNA polymerase iota (Homo sapiens) (UniProt Q9UNA4)
Assay: qHTS for Inhibitors of Polymerase Iota: Confirmatory Assay for Cherry-picked Compounds (AID 720496)
Conditions: Pol iota primer extension, TAMRA/BHQ fluorescence
Method in brief: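 Recombinant human Pol iota (10 nM) was preincubated with compound for 15 min at room temperature, then 50 nM final primer/template substrate was added; the substrate carried a TAMRA-labeled reporter strand and a BHQ-2-quenched template. Fluorescence was read at 0 and 10 min.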
Potency is read from the fitted curve at half-maximal effect.

DNA polymerase iota (Homo sapiens), sequence (Q9UNA4 whole entry, looked up): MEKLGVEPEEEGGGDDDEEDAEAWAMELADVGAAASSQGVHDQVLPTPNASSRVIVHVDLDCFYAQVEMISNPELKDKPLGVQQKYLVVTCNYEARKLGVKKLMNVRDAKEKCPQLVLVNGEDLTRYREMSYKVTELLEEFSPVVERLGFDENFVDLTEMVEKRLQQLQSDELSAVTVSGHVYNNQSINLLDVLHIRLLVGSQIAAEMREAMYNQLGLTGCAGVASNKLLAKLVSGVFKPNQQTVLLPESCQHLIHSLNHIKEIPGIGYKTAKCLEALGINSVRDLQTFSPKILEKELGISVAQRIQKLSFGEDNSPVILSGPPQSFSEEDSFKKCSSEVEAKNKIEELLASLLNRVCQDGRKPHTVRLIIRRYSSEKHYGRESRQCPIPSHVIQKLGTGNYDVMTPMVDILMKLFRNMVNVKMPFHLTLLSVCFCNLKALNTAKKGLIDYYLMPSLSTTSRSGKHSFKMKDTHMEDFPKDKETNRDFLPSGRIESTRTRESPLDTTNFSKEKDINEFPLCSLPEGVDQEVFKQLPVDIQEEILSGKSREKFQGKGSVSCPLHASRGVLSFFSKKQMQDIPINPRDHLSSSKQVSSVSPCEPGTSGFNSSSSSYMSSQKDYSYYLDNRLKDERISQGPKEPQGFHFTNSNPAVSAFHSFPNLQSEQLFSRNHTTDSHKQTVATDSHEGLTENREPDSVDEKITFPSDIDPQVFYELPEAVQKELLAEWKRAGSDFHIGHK

Potency, active:
CN(C)CCNC(=O)c1ccc(Cl)c2cc3ccccc3nc12 67 µM
CCOc1cccc2c1N[C@@H](c1ccc(C(=O)O)cc1)[C@H]1CC=C[C@@H]21 33.6 µM
O=C(COC(=O)CCC(=O)c1cccs1)NCc1ccco1 23.8 µM
O=C1COc2c1ccc(O)c2O 33.6 µM
Cc1cc(/C=N/Nc2ccc([N+](=O)[O-])cn2)c(C)n1-c1cccc(C(=O)O)c1 67 µM
COc1ccc2[nH]c3c(C)c4cc[n+](C)cc4c(C)c3c2c1 2.99 µM
Cc1c(CC(=O)N2CCN(C(=O)C3COc4ccccc4O3)CC2)c(=O)oc2c(O)c(O)ccc12 (centres undefined) 15 µM
Cc1ccc(-c2nn(-c3ccccc3)cc2/C=C2\SC(=S)N(CCCCCC(=O)O)C2=O)o1 29.9 µM
O=C(N/N=C/c1ccco1)c1ccc(C(=O)N/N=C/c2ccco2)o1 42.3 µM
O=C(c1cc2c(s1)CCC2)N1CCN(c2ccccc2)CC1 37.7 µM
CN1CCN(CCCNC(=O)c2ccc(/C=C3\Oc4ccccc4N(Cc4ccc(Cl)cc4)C3=O)cc2)CC1 42.3 µM
C=CC1=C(C(=O)O)N2C(=O)[C@@H](NC(=O)/C(=N/OCC(=O)O)c3csc(N)n3)[C@H]2SC1 2.67 µM
O=C(O)C(c1ccccc1)N1C(=O)/C(=C\c2ccc(-c3cccc(Cl)c3)o2)SC1=S (centres undefined) 67 µM
CCc1ccc2nc3sc(C(=O)Nc4nnc(CC)s4)c(N)c3cc2c1 47.4 µM
